Data reported in PubChem BioAssay AID687001 (Broad Institute, 2013).
Entries with a potency or affinity are not part of this list. Active and inactive are the calls of the source.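 How the source made its calls: active means signal-lowering compounds whose fitted half-maximal concentration is at or below twice the top tested dose in every run; inconclusive means runs disagree, flat 30 to 70% inhibition, or poor curve fit; inactive means the rest.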

The compounds below were run against Protein S100-A4 (Homo sapiens) (UniProt P26447) (assay: human S100A4 peptide interaction inhibition curves – biochemical, fluorescence polarization, cherry-picked hits, dose response (AID 687001)). Conditions: FP, S100A4/TAMRA-myosin IIA peptide binding; series mostly up to 11 µM.
Sequence of Protein S100-A4 (Homo sapiens) (P26447 whole entry, looked up): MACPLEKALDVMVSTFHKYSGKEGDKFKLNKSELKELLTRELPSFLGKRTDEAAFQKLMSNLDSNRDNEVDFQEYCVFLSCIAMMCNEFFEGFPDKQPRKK

outcome, inactive:
CC(C)NC(=O)Nc1ccc2c(c1)C(=O)N([C@H](C)CO)C[C@@H](C)[C@H](CN(C)S(=O)(=O)c1ccccc1)OCCCC[C@@H](C)O2
C[C@H]1CN([C@@H](C)CO)C(=O)c2cc(NC(=O)NC3CCCCC3)ccc2O[C@@H]1CN(C)Cc1ccc(C(=O)O)cc1
Cc1cc(NC(=O)CCC(=O)N(Cc2ccco2)C2(C(=O)NC3CCCC3)CCC(C)CC2)no1 (stereo not given)
Cc1cc(C)c(NC(=O)CS(=O)CC(=O)NCCN2CCCCCC2)c(C)c1 (stereo not given)
O=C1CC(c2ccccc2)NN1 (stereo not given)
O=C(c1ccccc1)c1ccc2nc(N3CCCCC3)c3nncn3c2c1
CO[C@H]1CC[C@H]2CCOc3c(C#N)cccc3C(=O)N(C)C[C@H](c3ccccc3)CC(=O)N(C)C[C@H]1O2
C[C@H]1CCCCO[C@H](CN(C)S(=O)(=O)c2ccc(F)cc2)[C@@H](C)CN([C@@H](C)CO)C(=O)c2cc(NS(=O)(=O)c3ccccc3)ccc2O1
C[C@@H]1CN([C@H](C)CO)C(=O)Cc2cc(NC(=O)Nc3ccc(C(F)(F)F)cc3)ccc2O[C@H]1CN(C)Cc1ccc2c(c1)OCO2
COC(=O)C[C@H]1CC[C@@H](NC(=O)Nc2cccc(OC)c2)[C@@H](CO)O1
CCC(=O)Nc1ccc2c(c1)OC[C@H](C)N(C(=O)CC1CC1)C[C@H](C)[C@H](OC)CN(C)C2=O
Cc1cc(C(=O)Nc2ccncc2)c2ccccc2n1
Cn1nc(C(F)(F)F)c(-c2ccc(Br)cc2)c1NC(=O)C1CCC1C(=O)O (stereo not given)
Cc1ccc(S(C)(=O)=O)cc1C(=O)OCC(=O)N(Cc1ccccc1)Cc1ccccc1
CSC[C@H]1CN(Cc2cccnc2)C(=O)[C@@H]1CC(=O)Nc1ccc(Br)cc1
CCCCN1C[C@H](CSC)[C@@H](CC(=O)Nc2ccc(Br)cc2)C1=O
O=C1N[C@@H](Cc2ccccc2)COC(=O)[C@@H](Cc2ccc(F)cc2)CC/C=C/C[C@H]1CC(=O)N(CCO)Cc1ccccc1
Cc1ccc(S(=O)(=O)Nc2ccc3c(c2)C(=O)N([C@@H](C)CO)C[C@@H](C)[C@@H](CN(C)CC2CC2)OCCCC[C@@H](C)O3)cc1
N#Cc1cccc(-c2ccc3c(c2)[C@@H]2[C@@H](CCN2C(=O)c2ccncc2)[C@@H](CO)N3)c1
COc1ccc(C#Cc2ccc([C@H]3[C@H]4CN(C(=O)Nc5ccccc5)CCCCN4[C@H]3CO)cc2)cc1
C[C@H](NC(=O)C[C@@H]1C[C@@H]2c3cc(NC(=O)Nc4ccc(C(F)(F)F)cc4)ccc3O[C@@H]2[C@@H](CO)O1)c1ccccc1
Cc1cccc(S(=O)(=O)N2CC[C@@H]3[C@H](CO)Nc4ccc(C#Cc5ccc(F)cc5)cc4[C@@H]32)c1
CC1(C)Cc2cccc(OCC(=O)N3CCN(c4cccc(C(F)(F)F)c4)CC3)c2O1
Cc1ccc(S(=O)(=O)N(C)C[C@@H]2OCCCC[C@@H](C)Oc3ccc(NS(C)(=O)=O)cc3C(=O)N([C@@H](C)CO)C[C@@H]2C)cc1
O=C(c1ccccc1)N1CC2(C1)[C@H](c1ccccc1)[C@@H](CO)N2Cc1ccccn1
CCCC(=O)Nc1ccc2c(c1)C(=O)N(C)C[C@H](OC)[C@H](C)CN(Cc1ccccc1)[C@@H](C)CO2
CO[C@H]1CN(C)C(=O)c2ccc(NC(=O)NC(C)C)cc2OC[C@@H](C)N(C(=O)NC(C)C)C[C@H]1C
O=C(CSc1ncnc2c1nnn2Cc1ccc(F)cc1)NCC1CCCO1 (stereo not given)
CCNC(=O)[C@@H]1[C@@H](CO)[C@@H]2Cn3c(ccc(-c4ccccc4)c3=O)[C@@H]2N1CC
O=C(C[C@@H]1CC[C@@H](NC(=O)NC2CCCC2)[C@H](CO)O1)NCc1ccc(F)cc1
CN1C(C(=O)Nc2ccc(OC(F)(F)F)cc2)=CC(c2ccco2)=NS1(=O)=O
CCCCn1c(SCC(=O)NC2CCS(=O)(=O)C2)nc2ccccc2c1=O (stereo not given)
CC(C)CC#Cc1ccc([C@@H]2[C@H](CO)N3C(=O)CN(C(=O)c4ccccn4)C[C@@H]23)cc1
N#C[C@@H]1[C@H](c2ccccc2C2=CCCCC2)[C@H](CO)N1C(=O)NC1CCCC1
CCOc1ccc(N(CC(=O)NCCOc2ccccc2OC)S(=O)(=O)c2ccccc2)cc1
